Experimental data as given in PubChem BioAssay (Tox21).
A number with no mark means an inactive call. Inconclusive results are not listed. Entries that show only a call come without a potency. The source made the active and inactive calls. Unless noted, calls follow the shape of the full dose curve.

What was measured:
[1] = Nuclear factor erythroid 2-related factor 2/antioxidant responsive element (Nrf2/ARE) small molecule agonists: qHTS cell viability counter screen in human keratinocytes (AID 1919968; active = well fitted curve in the direction sought with a large enough effect in the repeat runs; an effect the other way counts as inactive or inconclusive; also: nearly all actives have a fitted effect of over 55% in size)
In short: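 Parallel cytotoxicity read: KeratinoSens HaCaT cells, compound treatment 23 h, viability by CellTiter-Fluor fluorescence 1 h post-reagent.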

[2] = target: Gonadotropin-releasing hormone receptor (Homo sapiens) (UniProt P30968); experiment: Human gonadotropin-releasing hormone receptor (GnRHR) small molecule agonists, calcium flux assay in GnRHR-HEK293 cells (AID 1920063); also: nearly all actives have a fitted effect of over 35% in size
Gonadotropin-releasing hormone receptor (Homo sapiens), sequence (P30968 whole entry, looked up): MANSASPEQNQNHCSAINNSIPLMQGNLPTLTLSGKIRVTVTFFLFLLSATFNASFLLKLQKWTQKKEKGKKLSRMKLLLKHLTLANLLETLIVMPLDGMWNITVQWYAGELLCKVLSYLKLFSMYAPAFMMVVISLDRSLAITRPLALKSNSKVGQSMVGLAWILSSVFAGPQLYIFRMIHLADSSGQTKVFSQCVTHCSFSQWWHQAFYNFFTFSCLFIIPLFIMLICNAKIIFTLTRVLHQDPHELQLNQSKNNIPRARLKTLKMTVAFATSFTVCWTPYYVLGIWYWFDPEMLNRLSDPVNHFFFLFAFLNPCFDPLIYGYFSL
In short: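 Calcium flux, agonist mode, human GnRHR stably integrated in HEK293; dye 1 h at 37 C before compound; Ex/Em=480/540 kinetic read, 3 min; 15 concentrations, triplicate.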

[3] = G protein-coupled receptor (GPCR) small molecule agonists, calcium flux assay: HEK293 wild type cell line counter screen (AID 1920065)
In short: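 Non-specific calcium responders were flagged by adding DMSO-dissolved compounds to dye-loaded cells and reading 480/540 nm fluorescence each second for 3 min; ATP served as positive control.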

[4] = p53 small molecule agonists, cell-based qHTS assay with human liver microsomes (AID 1963577)
In short: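 Compounds act here after metabolic activation: human liver microsomes and NADPH, both at 0.5 mg/mL final, were co-added to p53RE-bla cells. Incubation ran 16 h at 37 C, followed by LiveBLAzer detection.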

[5] = p53 small molecule agonists, cell-based qHTS assay with rat liver microsomes (AID 1963578)
In short: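 Read-out is beta-lactamase reporter fluorescence (LiveBLAzer, 2 h, room temperature, dark) in p53RE-bla cells treated 16 h at 37 C with compound, rat liver microsomes and NADPH, both 0.5 mg/mL final.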

[6] = p53 small molecule agonists, cell-based qHTS assay with human liver microsomes: qHTS cell viability counter screen (AID 1963579); also: nearly all actives have a fitted effect of over 45% in size
In short: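 Cells carrying the p53 response-element beta-lactamase reporter are treated for 16 h at 37 C with test compounds in the presence of human liver microsomes and NADPH (both 0.5 mg/mL final); ATP-based CellTiter-Glo luminescence then reports viability.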

[7] = p53 small molecule agonists, cell-based qHTS assay with rat liver microsomes: qHTS cell viability counter screen (AID 1963580); also: nearly all actives have a fitted effect of over 45% in size
In short: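 Cytotoxicity counter screen: intracellular ATP read by CellTiter-Glo luminescence in the p53 reporter wells. HCT-116 p53RE-bla cells were treated for 16 h at 37 C alongside rat liver microsomes and NADPH, each 0.5 mg/mL final.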

[8] = p53 small molecule agonists, cell-based qHTS assay: qHTS cell viability counter screen (AID 1963581); also: nearly all actives have a fitted effect of over 45% in size
In short: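 Multiplexed with the reporter read, a CellTiter-Glo step (30 min, room temperature) gauges ATP-based viability of HCT-116 p53RE-bla cells after 16 h compound incubation at 37 C.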

[9] = p53 small molecule agonists, cell-based qHTS assay (AID 1963582; active = well fitted activation curve with a large enough effect in the signal ratio in the repeat runs, not every such curve was filed as active; the % refers to the signal ratio)
In short: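 Beta-lactamase reporter cells (p53RE-bla) treated with compounds for 16 h at 37 C; FRET substrate, 2 h, room temperature; fluorescence intensity.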

[10] = target: 5-hydroxytryptamine receptor 2A (Homo sapiens) (UniProt P28223); experiment: 5-hydroxytryptamine receptor 2A (HTR2A) small molecule antagonists, cell-based qHTS assay (AID 1963586); also: nearly all actives have a fitted effect of over 45% in size
5-hydroxytryptamine receptor 2A (Homo sapiens), sequence (P28223 whole entry, looked up): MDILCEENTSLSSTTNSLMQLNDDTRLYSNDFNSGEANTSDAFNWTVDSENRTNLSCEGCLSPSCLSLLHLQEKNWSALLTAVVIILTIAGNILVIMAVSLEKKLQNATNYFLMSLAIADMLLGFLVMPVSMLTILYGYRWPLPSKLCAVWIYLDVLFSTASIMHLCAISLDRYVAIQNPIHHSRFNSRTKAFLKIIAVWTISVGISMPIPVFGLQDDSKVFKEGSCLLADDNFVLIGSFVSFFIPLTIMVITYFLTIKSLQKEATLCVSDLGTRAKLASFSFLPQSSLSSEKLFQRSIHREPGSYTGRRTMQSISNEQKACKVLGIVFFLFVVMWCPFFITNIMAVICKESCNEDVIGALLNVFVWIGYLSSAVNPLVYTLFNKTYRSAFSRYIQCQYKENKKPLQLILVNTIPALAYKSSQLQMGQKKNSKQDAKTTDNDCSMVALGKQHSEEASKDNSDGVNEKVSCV
In short: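 CHO cells stably expressing human HTR2A were plated for 18 h at 37 C, then loaded with calcium dye for 1 h. Compounds were preincubated 5 min at room temperature before DOI (4 nM solution) was added. Kinetic fluorescence was read for 3 min.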

[11] = target: 5-hydroxytryptamine receptor 2A (Homo sapiens) (UniProt P28223); experiment: 5-hydroxytryptamine receptor 2A (HTR2A) small molecule agonists, cell-based qHTS assay (AID 1963587); also: nearly all actives have a fitted effect of over 30% in size
In short: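 Kinetic calcium-flux fluorescence (2 min, 1 sec intervals) after compound addition in agonist mode. HTR2A-CHO cells were cultured 18 h, then dye-loaded 1 h at 37 C.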

[12] = target: Muscarinic acetylcholine receptor M1 (Homo sapiens) (UniProt P11229); experiment: Cholinergic receptor muscarinic 1 (CHRM1) small molecule agonists, cell-based qHTS assay (AID 1963589); also: nearly all actives have a fitted effect of over 35% in size; also: potency is read from the fitted curve at half-maximal effect
Muscarinic acetylcholine receptor M1 (Homo sapiens), sequence (P11229 whole entry, looked up): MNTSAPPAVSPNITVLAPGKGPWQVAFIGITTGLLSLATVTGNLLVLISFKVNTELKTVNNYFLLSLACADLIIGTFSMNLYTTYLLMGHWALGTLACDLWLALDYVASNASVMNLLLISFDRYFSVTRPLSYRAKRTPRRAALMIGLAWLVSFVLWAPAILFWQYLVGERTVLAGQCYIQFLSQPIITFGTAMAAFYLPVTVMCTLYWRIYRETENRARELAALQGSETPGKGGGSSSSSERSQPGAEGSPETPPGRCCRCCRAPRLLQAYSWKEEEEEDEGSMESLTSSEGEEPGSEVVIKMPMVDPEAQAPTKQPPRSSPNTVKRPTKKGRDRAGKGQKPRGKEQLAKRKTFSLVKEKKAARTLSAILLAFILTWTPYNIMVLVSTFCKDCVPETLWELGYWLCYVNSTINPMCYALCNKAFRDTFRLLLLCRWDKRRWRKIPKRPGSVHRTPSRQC
In short: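 qHTS, 15-point titration, 3 independent runs: compounds pin-transferred onto dye-loaded CHRM1-CHO cells (human M1), calcium fluorescence followed every second to detect agonism.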

[13] = cAMP Responsive Elements (CRE) small molecule antagonists, cell-based qHTS assay (AID 1963591; active = well fitted inhibition curve with a large enough effect in the signal ratio in the repeat runs, not every such curve was filed as active; the % refers to the signal ratio)
In short: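 Fluorescence intensity from cleaved LiveBLAzer B/G substrate (2 h, room temperature) quantified CRE-bla activity in HEK 293T cells exposed 3 h to compound with 0.25 uM final NKH477.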

[14] = target: Beta-2 adrenergic receptor (Homo sapiens) (UniProt P07550); experiment: Adrenergic beta2 receptor (ADRB2) small molecule antagonists, cell-based qHTS assay (AID 1963592); also: series mostly up to about 92 µM; nearly all actives have a fitted effect of over 50% in size
Beta-2 adrenergic receptor (Homo sapiens), sequence (P07550 whole entry, looked up): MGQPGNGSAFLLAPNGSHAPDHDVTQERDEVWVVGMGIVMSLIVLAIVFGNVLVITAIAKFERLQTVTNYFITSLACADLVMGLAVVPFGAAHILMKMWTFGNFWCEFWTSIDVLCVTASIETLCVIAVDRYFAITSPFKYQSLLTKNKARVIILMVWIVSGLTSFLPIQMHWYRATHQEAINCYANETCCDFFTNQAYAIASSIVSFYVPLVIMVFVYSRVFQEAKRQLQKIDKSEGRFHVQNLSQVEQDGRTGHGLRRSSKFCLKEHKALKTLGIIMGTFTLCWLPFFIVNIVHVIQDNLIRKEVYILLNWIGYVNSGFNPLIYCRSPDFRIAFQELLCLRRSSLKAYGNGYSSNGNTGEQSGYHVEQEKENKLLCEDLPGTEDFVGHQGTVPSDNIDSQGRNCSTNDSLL
In short: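 Assay format: CHO-ADRB2 cells, 18-20hr seeding at 37C/5% CO2, then compound plus 1nM isoproterenol agonist mix for 0.5hr RT. Homogeneous time-resolved fluorescence cAMP detection after 1hr, expressed as 665/615 nm ratio.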

[15] = target: Beta-2 adrenergic receptor (Homo sapiens) (UniProt P07550); experiment: Adrenergic beta2 receptor (ADRB2) small molecule agonists, cell-based qHTS assay (AID 1963593);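 also: CHO cells stably overexpressing human ADRB2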
In short: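 CHO cells stably over-expressing ADRB2 were plated overnight at 37C, then dosed with compounds plus a stimulation mix containing 100uM IBMX and 25uM Ro-20-1724 for 0.5hr at room temperature. cAMP was measured by HTRF competition, 1hr.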

[16] = target: D(2) dopamine receptor (Homo sapiens) (UniProt P14416); experiment: Dopamine D2 receptor (DRD2) small molecule antagonists, cell-based qHTS assay (AID 1963595; active = well fitted inhibition curve with a large enough effect in the signal ratio in the repeat runs, with a control signal flat; the % refers to the signal ratio)
D(2) dopamine receptor (Homo sapiens), sequence (P14416 whole entry, looked up): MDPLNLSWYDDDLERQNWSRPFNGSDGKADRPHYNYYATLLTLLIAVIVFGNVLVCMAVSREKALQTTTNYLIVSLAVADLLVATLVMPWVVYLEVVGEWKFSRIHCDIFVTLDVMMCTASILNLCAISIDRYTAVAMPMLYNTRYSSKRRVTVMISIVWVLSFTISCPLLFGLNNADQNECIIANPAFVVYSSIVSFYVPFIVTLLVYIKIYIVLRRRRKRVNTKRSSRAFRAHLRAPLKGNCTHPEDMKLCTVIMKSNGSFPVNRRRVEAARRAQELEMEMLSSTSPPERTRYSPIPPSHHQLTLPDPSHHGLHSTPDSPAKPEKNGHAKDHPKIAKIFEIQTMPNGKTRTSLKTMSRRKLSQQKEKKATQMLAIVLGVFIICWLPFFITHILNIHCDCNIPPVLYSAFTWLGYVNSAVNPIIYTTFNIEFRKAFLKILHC
In short: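 Cells were plated and grown for 24 h at 37 °C. Ro20-1724 (0.1 mM final) went in first, then compound for 10 min. NKH477 (200 nM) with quinpirole (12 nM) followed for 30 min at RT, then HTRF detection reagents for 1 h.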

[17] = target: KiSS-1 receptor (Homo sapiens) (UniProt Q969F8); experiment: Human kisspeptin (KISS1R) small molecule agonists, calcium flux assay in KISS1R-HEK293 cells (AID 1920064; active = well fitted curve in the direction sought with a large enough effect in the repeat runs; an effect the other way counts as inactive or inconclusive)
KiSS-1 receptor (Homo sapiens), sequence (Q969F8 whole entry, looked up): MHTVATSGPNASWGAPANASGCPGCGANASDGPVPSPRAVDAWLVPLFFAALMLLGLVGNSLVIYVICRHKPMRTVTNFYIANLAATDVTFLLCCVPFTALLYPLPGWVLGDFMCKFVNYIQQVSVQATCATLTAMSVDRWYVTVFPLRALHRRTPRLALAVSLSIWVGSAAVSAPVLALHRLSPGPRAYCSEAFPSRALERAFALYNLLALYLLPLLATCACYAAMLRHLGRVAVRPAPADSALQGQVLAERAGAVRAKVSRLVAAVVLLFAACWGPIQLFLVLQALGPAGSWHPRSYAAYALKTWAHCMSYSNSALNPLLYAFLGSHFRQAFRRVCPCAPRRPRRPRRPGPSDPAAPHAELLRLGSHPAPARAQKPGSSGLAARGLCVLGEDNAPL
In short: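 Triplicate 15-concentration series were applied to dye-loaded human KISS1R HEK293 cells, and agonist-evoked calcium fluorescence was captured for 3 min.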

[18] = target: Muscarinic acetylcholine receptor M1 (Homo sapiens) (UniProt P11229); experiment: Cholinergic receptor muscarinic 1 (CHRM1) small molecule antagonists, cell-based qHTS assay (AID 1963588); also: nearly all actives have a fitted effect of over 40% in size
In short: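 Compounds were tested at 15 concentrations in three independent runs. Dye-loaded CHRM1-CHO cells were exposed 5 min at room temperature before stimulation by acetylcholine added at 50nM. Intracellular calcium was read kinetically on FDSS for 3 min.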

[19] = cAMP Responsive Elements (CRE) small molecule agonists, cell-based qHTS assay (AID 1963590)
In short: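 Quantitative HTS for CRE agonists: HEK 293T CRE-bla cells, overnight plating, 3 h compound incubation at 37 C/5% CO2, then 2 h room-temperature LiveBLAzer B/G FRET substrate loading.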

[20] = target: D(2) dopamine receptor (Homo sapiens) (UniProt P14416); experiment: Dopamine D2 receptor (DRD2) small molecule agonists, cell-based qHTS assay (AID 1963594); also: nearly all actives have a fitted effect of over 35% in size
In short: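 cAMP accumulation in DRD2-HEK293 cells measured by HTRF after 1 h detection; compounds added 10 min before NKH477 (200nM […]) forskolin-analogue stimulation, 30 min at room temperature, with Ro20-1724 present at 0.1 mM final.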

Structure (SMILES)	Potency [1]	Potency [2]	outcome [3]	Potency [4]	Potency [5]	Potency [6]	Potency [7]	Potency [8]	Potency [9]	Potency [10]	Potency [11]	Potency [12]	Potency [13]	Potency [14]	Potency [15]	Potency [16]	outcome [17]	Potency [18]	Potency [19]	Potency [20]
CNc1c2c(nn1C)CCCC2	inactive	inactive	inactive	inactive	inactive	inactive	inactive	inactive	inactive	inactive	inactive	inactive	inactive	inactive	inactive	inactive	–	–	–	–
C=CCn1c(=O)n(CC=C)c(=O)n(CC=C)c1=O	inactive	inactive	–	inactive	inactive	inactive	inactive	inactive	inactive	inactive	inactive	inactive	–	inactive	inactive	inactive	inactive	inactive	inactive	inactive
S=c1[nH][nH]c(=S)s1	inactive	inactive	inactive	–	inactive	–	inactive	–	inactive	inactive	inactive	inactive	–	inactive	–	inactive	inactive	inactive	inactive	inactive
O=C(O)c1cc(C(=O)O)c(C(=O)O)cc1C(=O)O	inactive	inactive	inactive	–	inactive	–	inactive	inactive	inactive	inactive	inactive	inactive	inactive	inactive	inactive	inactive	inactive	inactive	inactive	inactive
CC(=O)O[C@@H]1CC2CCC1(C)C2(C)C (some centres not stated)	inactive	–	inactive	inactive	inactive	inactive	inactive	–	–	inactive	inactive	inactive	inactive	inactive	inactive	–	inactive	–	inactive	inactive
CC1=C(CC=O)C(C)(C)CCC1	inactive	–	inactive	inactive	inactive	inactive	inactive	inactive	inactive	inactive	inactive	inactive	inactive	inactive	–	inactive	inactive	–	inactive	–
C[N+]1(C)CCCC(OC(=O)C(O)(c2ccccc2)c2ccccc2)C1 (configuration not stated)	inactive	inactive	–	inactive	inactive	inactive	inactive	inactive	inactive	inactive	inactive	inactive	inactive	inactive	inactive	inactive	inactive	–	inactive	inactive
CCCCCCCCCC=O	inactive	inactive	inactive	inactive	–	–	inactive	inactive	–	–	inactive	inactive	–	inactive	inactive	inactive	inactive	inactive	–	inactive
C=CCON/C(CCC)=C1\C(=O)CC(C)(C)C(C(=O)OC)=C1O	inactive	inactive	inactive	–	inactive	inactive	inactive	inactive	inactive	inactive	inactive	4.84 µM (active)	inactive	inactive	–	inactive	inactive	inactive	inactive	inactive
O=C(c1ccccc1)c1ccc(Cl)cc1	inactive	inactive	inactive	–	inactive	inactive	inactive	inactive	–	–	inactive	inactive	inactive	–	–	inactive	inactive	inactive	–	inactive
COc1cc2c(cc1OC)-c1cc3ccc(OC)c(OC)c3c[n+]1CC2	inactive	–	inactive	inactive	inactive	inactive	inactive	inactive	inactive	–	inactive	inactive	inactive	–	–	–	inactive	inactive	–	–
CCc1cccc(C)c1N(C(=O)C(=O)O)C(C)COC (configuration not stated)	inactive	–	inactive	–	inactive	inactive	inactive	inactive	inactive	inactive	inactive	inactive	inactive	inactive	–	inactive	inactive	inactive	inactive	inactive
CN(C(=O)C(Cl)Cl)c1ccc(OC(=O)c2ccco2)cc1	inactive	inactive	inactive	–	inactive	inactive	inactive	inactive	inactive	inactive	inactive	inactive	inactive	inactive	–	inactive	inactive	inactive	inactive	inactive
N#CCc1ccc(Cl)cc1Cl	inactive	–	inactive	inactive	inactive	inactive	inactive	inactive	inactive	inactive	inactive	inactive	inactive	inactive	–	inactive	inactive	inactive	inactive	–
